Rows were chosen to be rich in hits. Some 1.6% of all compounds tested hit in one or more screens of this group.
NSD2 inh = NSD2 (human) methyltransferase inhibition; O96028; inhibition, % at 12.5 µM; hit rate 0.54% among 310,000; NSD2 peptide methylation, AlphaScreen, 120 min; in the data active = inhibition above about 50%
V-ATPase pHluor = regulators of yeast V-ATPase proton transport; S. cerevisiae, pHLuorin cytosolic pH fluorescence; response, % at 10 µM; hit rate 0.37% among 350,000; in the data active = response mostly above about 7.3%, no sharp cut-off; inactive = mostly below about 5.4%; also: actives read high
Rce1 inh = yeast Ras-converting enzyme inhibition. yeast membranes, quenched prenylated peptide cleavage fluorescence. calls only. hit rate 0.27% among 290,000. Q03530;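 active = fall in fluorescence gain of 50% or more versus controls, with final raw signal at or below 3038400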;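 also: plate controls were neutral control wells for no effect and wells lacking membranes for full effect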
NPR2 activator = GC-B (human) receptor activation; hit rate 0.11% among 370,000; activation, % at 10 µM; P20594; AID 1920062; HEK293-GC-B cells, CNP EC30, cGMP TR-FRET; 0% at EC30 CNP, 100% saturating CNP;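 active = activation at 10 µM reaching about 35% in either raw or pattern-adjusted values, limit read from the data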
NPR1 activator = GC-A (human) enzyme activation; P16066; HEK293 GC-A cells, cGMP TR-FRET, EC30 ANP; 0% at EC30 ANP, 100% saturating ANP; activation, % at 10 µM; hit rate 0.14% among 370,000; in the data active = activation above about 40%
Efflux pump mplx = blocks antifungal efflux pumps in multiplex yeast assay | S. cerevisiae Candida pump triplex, Nile Red efflux | inhibition, % at 10 µM | hit rate 0.44% among 330,000;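 active = plate passing quality check with inhibition over a set limit, or well fluorescence over plate mean plus 4 SD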;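 also: Nile Red retained in pooled yeast measured as flow cytometry median fluorescence; 0% = buffer negative control and 100% = Enniatin B positive control; higher means more Nile Red kept so more efflux inhibition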
AlphaScreen art = counter-screen for NSD2 inhibitors: AlphaScreen artifacts. shares compounds with NSD2 inh. AlphaScreen artifact counterscreen, preloaded methylated H4 peptide. AC35, µM (top dose mostly 10 µM), for the others: at the top dose activity change, negative = signal loss. hit rate 9.4% among 1,500; call rule not given here
Active calls of the source: *; i = inactive; . = no result given.

SMILES	NSD2 inh	V-ATPase pHluor	Rce1 inh	NPR2 activator	NPR1 activator	Efflux pump mplx	AlphaScreen art
C=CCn1c(SCC(=O)OC(C)C)nnc1-c1ccc(C)cc1	-4	.	.	1	-2	.	.
CC1NC(=O)NC1CCCCCC(=O)Nc1ccc(F)cc1 (stereo not given)	103*	5	i	-2	-1	0	1.9µM*
COCc1nnc(NC(=O)COc2ccc3c(c2)OCO3)s1	-3	-1	.	5	3	0	.
O=C(Nc1ccc(F)cc1)Nc1c(-c2ccc(F)cc2)nc2ncccn12	.	.	.	7	2	.	.
COc1cc(N)c(C(=O)c2nccc3cc(OC)c(OC)cc23)cc1OC	72*	0	i	2	0	0	-2%
C[n+]1cccc2c(Br)ccc([O-])c21	104*	1	i	-3	-6	0	-1%
NC(=NCc1ccccc1)NC(=O)OCc1ccccc1	.	.	.	-1	0	.	.
COC(=O)[C@H]1C[C@@]2(n3ccc4ccccc43)c3ccccc3N(S(=O)(=O)c3ccccc3)[C@H]2N1C(=O)CNC1CCCCC1	.	.	.	-15	-19	.	.
COCCCNC(=S)Nc1cccc2ncccc12	86*	3	i	1	0	0	-1%
Cc1cc(C)cc(-n2c(C)nc3cc(C(=O)O)ccc32)c1	73*	-2	i	-7	-5	0	-1%
CCN(CC)c1ccc(NC(=O)COC(=O)c2ccc3ccccc3n2)cc1	107*	3	.	-13	0	0	-10%
O=C(Nc1cccc(Cl)c1)O[C@@H]1CC[C@@]23CCCN2C(=O)CCC[C@H]3C1	-1	.	.	-2	-1	.	.
COC(=O)c1ccccc1NC1=C/C(=N\S(=O)(=O)c2ccc(C(=O)O)cc2)c2ccccc2C1=O	151*	-3	i	.	.	0	8.1µM*
Cc1ccccc1NCC(=O)Nc1cc(S(=O)(=O)N2CCCCC2)ccc1C	57*	-3	.	6	2	0	-7%
O=c1[nH]c(CN2CCCCC2)ccc1O	65*	3	.	2	1	.	1%
Cc1[nH][nH]c(=O)c1C(c1c(C)[nH][nH]c1=O)c1cn(C)c2ccccc12	51*	0	.	0	-4	.	-3%
O=C(NCc1ccccc1)c1ccc(CS(=O)(=O)Cc2ccccc2F)o1	-2	-2	i	1	-5	0	.
COc1cccc(CNC(=O)C2C3C=CC4(CN(Cc5ccccc5)C(=O)C24)O3)c1OC (stereo not given)	2	.	.	-3	5	.	.
COCCn1c(N)c(N(Cc2ccccc2)C(=O)c2cc(=O)[nH]c3ccccc23)c(=O)[nH]c1=O	93*	-3	.	2	2	0	-6%
Nc1nonc1-n1nnc(C(=O)N/N=C/c2ccncc2)c1CSc1ccccc1	5	-3	i	4	-2	0	.
CCCc1c(C(=O)N/N=C(\C)c2ccc(O)cc2)nnn1-c1nonc1N	-1	2	i	2	2	-1	.
Cc1c(F)cccc1NC(=O)CCCCCC1NC(=O)NC1C (stereo not given)	.	2	i	3	-1	0	.
O=C(COc1ncnc2c(Cl)cc(Cl)cc12)N1CCCCC1	53*	-3	i	0	6	0	-7%
O=c1c2ccccc2n(Cc2ccno2)n1[C@@H](Cc1ccccc1)Cn1cc(-c2ccc(-c3ccccc3)cc2)nn1	.	.	.	2	2	.	.
Cc1cccc(OCC(=O)Nc2ncn[nH]2)c1C	98*	-1	i	-3	-2	0	-6%
Cc1ccc(S(=O)(=O)/N=C2\C=C(Nc3cccc(C(=O)O)c3)C(=O)c3ccccc32)cc1	172*	-93	i	-3	-4	0	-16%
CC(=O)Nc1ccc(S(=O)(=O)NCCSCc2ccc(Cl)cc2Cl)cc1	50*	-1	i	-6	2	0	0%
Oc1ccc(NCc2cccc(OCc3ccc(F)cc3)c2)cc1	59*	0	i	-8	6	0	-5%
O=C(Nc1ccccc1)OCCCCOC(=O)Nc1ccccc1	55*	0	.	-2	0	.	-2%
